In PubChem BioAssay AID1159580 (chemical genetic matrix, 2015):
In all, about 5,500 compounds went through this assay and about 2,000 (36%) were called active. Inconclusive results (about 18%) are left out. Rule as the data show it: active = normalized growth mostly below about 0.91 (no sharp cut-off); inconclusive = no clear call, values can overlap the other calls; inactive = mostly above about 0.92. The list shows a part of the results.

Experiment: chemical genetic growth profiling, strain panel (AID 1159580);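 also: tested at 20 µM; growth read once vehicle control cultures reached saturation at 30 °C; 1 = growth at the plate median or of vehicle wells; lower values mean less growth of the strain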
Conditions: S. cerevisiae deletion strains, growth OD

Measured: normalized growth

CC[N+](C)(C)Cc1ccccc1Br
inactive: locus YAL040C, strain CLN3, active compounds read low 0.99 | locus YCL061C, strain MRC1 (second series), active compounds read low 1.01 | locus YDR363W, strain ESC2, active compounds read low 0.991 | locus YER002W, strain NOP16, active compounds read low 0.993 | locus YGR078C, strain PAC10, active compounds read low 0.99 | locus YNL175C, strain NOP13, active compounds read low 1.01 | locus YNL197C, strain WHI3, active compounds read low 1.01 | locus YNL224C, strain SQS1, active compounds read low 0.983 | locus YOR083W, strain WHI5 (second series), active compounds read low 0.974 | locus YPL055C, strain LGE1, active compounds read low 0.999 | locus YPL241C, strain CIN2, active compounds read low 1.01
